Data on 21 molecules can be found in PubChem BioAssay.

Molecules are shown by their SMILES. “And” between values parts separate entries of the source, which are not always exact repeats. Equal entries are not always repeated. The source made the active and inactive calls.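 The calls were made as follows, unless noted: active = compounds whose cell count with miR-34 switched on is under 0.7 times the count with it off; inactive = the rest.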

A short description of assay [1]: viability loss with induced miR-34 in A549 – imaging, A549 dox-inducible miR-34, nuclei and caspase counts, primary screen (AID 1347080). As to conditions: A549 miR-34 inducible, Hoechst nuclei count, 48 h.
Assay [2] is described as follows: MELAS cybrid and Rieske KO viability enhancers – cell-based, MELAS cybrids, Rieske KO mouse fibroblasts, CellTiter-Glo, primary screen (AID 1508586;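 active = mean z-score across replicates of 1.96 or higher in either the MELAS or the Rieske mutant cell line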;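 also: z relative to plate mean and SD of compound and empty wells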). The note with it: low glucose. For orientation: ATP-based viability assays read luminescence as a measure of living cells.
Setting [3] is: stronger effect = lower value, cell number ratio, induced over uninduced.
Setting [4] is: measured here: relative caspase fold change +Dox/-Dox.
The mark [5] stands for this setting: measured here: total cells with miR-34 induction, stronger effect = lower value.
Where [6] appears, read: measured here: total cells without miR-34 induction.
The mark [7] stands for this setting: MELAS cybrid survival, CellTiter-Glo 48 h, stronger effect = higher value.
The mark [8] stands for this setting: Rieske KO mouse fibroblast survival, CellTiter-Glo 72 h.
Also: test concentration not given here.

Consider `Nc1ccc(S(=O)(=O)Nc2ccc(Cl)nn2)cc1`, for which the fold change in assay [1] (setting [3]) was 0.789 (inactive) and 0.924 (inactive); in assay [1] (setting [4]), 1.6 and 3.43. Further, the cell count is 7930 and 11400 in assay [1] (setting [5]); 10000 and 12300 in assay [1] (setting [6]). In addition, the z-score in assay [2] (setting [7]) is 0.0891 (inactive); in assay [2] (setting [8]) it was 0.0567.

Take `CC1(C)O[C@@H]2C[C@H]3[C@@H]4CCC5=CC(=O)CC[C@]5(C)[C@@]4(F)[C@@H](O)C[C@]3(C)[C@]2(C(=O)CCl)O1`: the fold change was 0.774 (inactive) in assay [1] (setting [3]) and 1.34 in assay [1] (setting [4]). Also, the cell count in assay [1] (setting [5]) came to 5550; in assay [1] (setting [6]), 7170. The z-score in assay [2] (setting [7]) is 0.0233 (inactive); in assay [2] (setting [8]) it was 1.13.

For the molecule `CCN(CCCCOC(=O)c1ccc(OC)c(OC)c1)C(C)Cc1ccc(OC)cc1` (stereo unspecified), the fold change in assay [1] (setting [3]) was 0.98 (inactive) and 0.929 (inactive); in assay [1] (setting [4]) it was 1.13 and 3.04. In addition, the cell count in assay [1] (setting [5]) was 7620 and 11300; in assay [1] (setting [6]) it was 7780 and 12200. Further, the values for the z-score in assay [2] (setting [7]) and in assay [2] (setting [8]) were 1.33 (inactive) and 0.343, respectively.

As for `Nc1ccc(S(=O)(=O)NC(=O)c2ccccc2)cc1`, the fold change was 0.806 (inactive) and 0.919 (inactive) in assay [1] (setting [3]); 1.13 and 2.49 in assay [1] (setting [4]). Besides, the cell count is 7780 and 10600 in assay [1] (setting [5]); 9660 and 11500 in assay [1] (setting [6]). For the same molecule, the z-score was -0.2 (inactive) in assay [2] (setting [7]) and -0.379 in assay [2] (setting [8]).

On to `Cc1cc(C)nc(NS(=O)(=O)c2ccc(N)cc2)n1`, for which the fold change is 0.847 (inactive) and 0.927 (inactive) and 0.901 (inactive) in assay [1] (setting [3]); 1.07 and 0.872 and 2.46 in assay [1] (setting [4]). Also, the cell count in assay [1] (setting [5]) was 9060 and 8070 and 10900; in assay [1] (setting [6]) it was 10700 and 8710 and 12100. Further, the z-score is -0.0833 (inactive) and 0.863 (inactive) in assay [2] (setting [7]); -0.156 and 0.665 in assay [2] (setting [8]).

With `NS(=O)(=O)c1cc2c(cc1Cl)NC(CSCc1ccccc1)=NS2(=O)=O`, the fold change is 0.856 (inactive) and 0.772 (inactive) in assay [1] (setting [3]); 1.39 and 1.03 in assay [1] (setting [4]). Besides, the cell count is 8870 and 9840 in assay [1] (setting [5]); 10400 and 12800 in assay [1] (setting [6]). Moreover, the values for the z-score in assay [2] (setting [7]) and in assay [2] (setting [8]) were 0.425 (inactive) and -0.312, respectively.

As to `CCOc1ccc(Cc2nccc3cc(OCC)c(OCC)cc23)cc1OCC`, the figures for the fold change in assay [1] (setting [3]) and in assay [1] (setting [4]) were 0.917 (inactive) and 1.32, respectively. The cell count in assay [1] (setting [5]) was determined as 5900; in assay [1] (setting [6]), 6440. Further, the z-score in assay [2] (setting [7]) was 0.91 (inactive); in assay [2] (setting [8]) it was 1.27.

As for `CCCCCCCCCCCCCCCCOP(=O)([O-])OCC[N+](C)(C)C`, the fold change was 1 (inactive) and 0.955 (inactive) in assay [1] (setting [3]); 0.961 and 1.28 in assay [1] (setting [4]). Moreover, the cell count in assay [1] (setting [5]) was 5900 and 10200; in assay [1] (setting [6]), 5890 and 10700. Moreover, the z-score is -0.744 (inactive) in assay [2] (setting [7]) and -0.431 in assay [2] (setting [8]).

For the molecule `CC[N+](C)(C)Cc1ccccc1Br`, the results for the fold change in assay [1] (setting [3]) and in assay [1] (setting [4]) were 0.896 (inactive) and 1.09, respectively. Besides, the values for the cell count in assay [1] (setting [5]) and in assay [1] (setting [6]) were 8620 and 9630, respectively. Moreover, the z-score in assay [2] (setting [7]) was 0.582 (inactive); in assay [2] (setting [8]), 0.0274.

With `CC1CC(OC(=O)C(O)c2ccccc2)CC(C)(C)N1C` (stereo unspecified), the fold change is 0.792 (inactive) in assay [1] (setting [3]) and 1.56 in assay [1] (setting [4]). Further, the cell count in assay [1] (setting [5]) was determined as 7700; in assay [1] (setting [6]), 9720. In addition, the z-score in assay [2] (setting [7]) is -0.0236 (inactive); in assay [2] (setting [8]) it was -0.373.

Take `CCN(CC)CCOC(=O)C(c1ccccc1)C1CCCCC1` (stereo unspecified): the values for the fold change in assay [1] (setting [3]) and in assay [1] (setting [4]) were 0.896 (inactive) and 1.16, respectively. Further, the cell count in assay [1] (setting [5]) was found to be 8670; in assay [1] (setting [6]), 9680. Besides, the values for the z-score in assay [2] (setting [7]) and in assay [2] (setting [8]) were -2.21 (inactive) and 0.0498, respectively.

For `CCN(CC)C(=O)N1CCN(C)CC1`, the fold change in assay [1] (setting [3]) is 0.919 (inactive) and 0.923 (inactive) and 0.836 (inactive); in assay [1] (setting [4]) it was 1.19 and 0.187 and 0.88. Besides, the cell count in assay [1] (setting [5]) was 8740 and 9030 and 11300; in assay [1] (setting [6]), 9520 and 9780 and 13500. In addition, the z-score in assay [2] (setting [7]) is 0.833 (inactive) and 0.0717 (inactive); in assay [2] (setting [8]) it was -0.23 and -0.00609.

In the case of `C[N+]12CCC(CC1)C(OC(=O)C(O)(c1ccccc1)c1ccccc1)C2` (stereo unspecified), the fold change in assay [1] (setting [3]) was 0.841 (inactive) and 0.859 (inactive); in assay [1] (setting [4]) it was 1.4 and 1.29. The cell count is 8530 and 9960 in assay [1] (setting [5]); 10100 and 11600 in assay [1] (setting [6]). In addition, the z-score in assay [2] (setting [7]) is 0.605 (inactive); in assay [2] (setting [8]), -0.405.

Consider `CCCc1ncc(C[n+]2ccccc2C)c(N)n1`, for which the fold change was 0.899 (inactive) and 0.934 (inactive) and 0.817 (inactive) in assay [1] (setting [3]); 1.48 and 1.05 and 2.66 in assay [1] (setting [4]). The cell count is 8050 and 8570 and 10100 in assay [1] (setting [5]); 8960 and 9180 and 12400 in assay [1] (setting [6]). Moreover, the z-score in assay [2] (setting [7]) is -0.137 (inactive) and -0.369 (inactive); in assay [2] (setting [8]), -0.2 and 0.188.

Consider `CCN(CC)CCNC(=O)c1cc(Br)c(N)cc1OC`, for which the fold change is 0.86 (inactive) in assay [1] (setting [3]) and 1.23 in assay [1] (setting [4]). For the same molecule, the cell count in assay [1] (setting [5]) was found to be 8310; in assay [1] (setting [6]), 9660. Further, the z-score in assay [2] (setting [7]) is -0.546 (inactive); in assay [2] (setting [8]) it was 0.146.

Turning to `CC(=O)Nc1ccccc1`, the fold change in assay [1] (setting [3]) is 0.942 (inactive) and 0.865 (inactive); in assay [1] (setting [4]), 0.456 and 3.01. Also, the cell count in assay [1] (setting [5]) is 7610 and 11100; in assay [1] (setting [6]), 8080 and 12800. The z-score is -0.316 (inactive) in assay [2] (setting [7]) and -0.0672 in assay [2] (setting [8]).

Take `CCOC(=O)n1ccn(C)c1=S`: the fold change in assay [1] (setting [3]) was 0.866 (inactive) and 0.865 (inactive); in assay [1] (setting [4]), 1.28 and 0.473. In addition, the cell count in assay [1] (setting [5]) was 8700 and 8400; in assay [1] (setting [6]), 10100 and 9710. The z-score is -0.0629 (inactive) and 0.57 (inactive) in assay [2] (setting [7]); -0.122 and 0.0161 in assay [2] (setting [8]).

As to `CCN1CC(CCN2CCOCC2)C(c2ccccc2)(c2ccccc2)C1=O` (stereo unspecified), the fold change in assay [1] (setting [3]) is 0.947 (inactive) and 1 (inactive); in assay [1] (setting [4]), 1.42 and 1.3. Moreover, the cell count is 7960 and 7680 in assay [1] (setting [5]); 8400 and 7650 in assay [1] (setting [6]). Also, the z-score was -0.295 (inactive) and -0.762 (inactive) in assay [2] (setting [7]); -0.241 and -0.506 in assay [2] (setting [8]).

`O=C(O)CCC(=O)c1ccc(-c2ccccc2)cc1`: the fold change in assay [1] (setting [3]) was 0.889 (inactive) and 0.912 (inactive) and 0.859 (inactive); in assay [1] (setting [4]), 0.334 and 2.8 and 1.54. The cell count is 8550 and 11300 and 9420 in assay [1] (setting [5]); 9620 and 12400 and 11000 in assay [1] (setting [6]). Besides, the z-score in assay [2] (setting [7]) was 0.38 (inactive) and 0.679 (inactive); in assay [2] (setting [8]), 0.124 and 0.414.

Regarding `CCOC(=O)NNc1nncc2ccccc12`, the fold change in assay [1] (setting [3]) is 0.882 (inactive); in assay [1] (setting [4]), 0.778. Also, the cell count in assay [1] (setting [5]) was determined as 8120; in assay [1] (setting [6]) it was 9200. Besides, the values for the z-score in assay [2] (setting [7]) and in assay [2] (setting [8]) were -0.647 (inactive) and -0.171, respectively.

With `C[n+]1ccccc1/C=N/O`, the fold change in assay [1] (setting [3]) is 0.951 (inactive) and 0.91 (inactive); in assay [1] (setting [4]), 1.53 and 0.982. The cell count in assay [1] (setting [5]) was 10700 and 9130; in assay [1] (setting [6]) it was 11200 and 10000. In addition, the z-score in assay [2] (setting [7]) is 0.437 (inactive); in assay [2] (setting [8]) it was -0.00254.
